Where “and” joins values, the source holds several entries; their conditions need not be identical. Equal values may be shown once. About 79,000 compounds went through this panel and 15% of them were active in at least one assay; those are over-represented in the sample as a whole. A structure can be active in one record and inactive in another. Calls of active or inactive are those of the source. Rule as the data show it: active = growth inhibition above about 70%; inactive = the rest.
Tests used:
[1] = NCI Yeast Anticancer Drug Screen. Data for the rad50 strain (AID 155);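 also: 0% = growth of vehicle-only cultures of the same strain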; details: S. cerevisiae rad50 strain growth inhibition, stronger effect = higher value
Outline: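 Cells are treated with compound, grown, and their growth is then scored against vehicle-only cultures of the same repair-deficient yeast strain.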

[2] = NCI Yeast Anticancer Drug Screen. Data for the mec2-1 strain (AID 157); details: S. cerevisiae mec2-1 strain, stronger effect = higher value
Outline: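 Each compound was tested on mec2-1 yeast, a strain altered in DNA damage repair or cell cycle control. Growth inhibition is reported relative to vehicle.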

[3] = NCI Yeast Anticancer Drug Screen. Data for the sgs1 mgt1 strain (AID 161);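 also: 0% = growth of cultures given vehicle only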; details: S. cerevisiae sgs1 mgt1 strain, stronger effect = higher value
Outline: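 Test agents were incubated with a DNA-repair-mutant yeast strain. Growth was then read and compared against vehicle-treated controls.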

[4] = NCI Yeast Anticancer Drug Screen. Data for the cln2 rad14 strain (AID 165);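 also: 0% = growth equal to vehicle treated cultures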; details: S. cerevisiae cln2 rad14 strain, stronger effect = higher value
Outline: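 Test compounds were added to cln2 rad14 yeast cultures; inhibition of growth was then determined by comparison with vehicle treatment.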

[5] = NCI Yeast Anticancer Drug Screen. Data for the bub3 strain (AID 167); details: S. cerevisiae bub3 mutant strain, stronger effect = higher value
Outline: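 Part of a panel of yeast mutants defective in DNA damage repair or cell cycle regulation. Each strain is grown with compound, and inhibition is calculated relative to solvent-treated cultures.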

[6] = NCI Yeast Anticancer Drug Screen. Data for the mlh1 rad18 strain (AID 175); details: S. cerevisiae mlh1 rad18 strain growth inhibition, stronger effect = higher value
Outline: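 Inhibition values reflect reduced growth of mutant yeast versus vehicle-treated controls following compound exposure; the mutations affect DNA damage repair.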

[7] = at 5.0 µM (retest, dose inferred, filed as 0.5)
[8] = at 50.0 µM (retest, dose inferred, filed as 5.0)

Structure (SMILES)	growth inhibition [1, 7]	growth inhibition [1, 8]	growth inhibition ([1]; at 50.0 µM)	growth inhibition [2, 7]	growth inhibition [2, 8]	growth inhibition ([2]; at 50.0 µM)	growth inhibition [3, 7]	growth inhibition [3, 8]	growth inhibition ([3]; at 50.0 µM)	growth inhibition [4, 7]	growth inhibition [4, 8]	growth inhibition ([4]; at 50.0 µM)	growth inhibition [5, 7]	growth inhibition [5, 8]	growth inhibition ([5]; at 50.0 µM)	growth inhibition [6, 7]	growth inhibition [6, 8]	growth inhibition ([6]; at 50.0 µM)
CN(C)c1ccc(/C=C/c2sc3ccccc3[n+]2C)cc1	-39% (inactive) and 14% (inactive)	99% (active) and 98% (active)	99.2% (active)	-16% (inactive) and 49% (inactive)	99% (active)	99.2% (active) and 99.4% (active)	-2% (inactive) and 16% (inactive)	72% (active) and 99% (active)	99.5% (active) and 99.4% (active)	-2% (inactive) and 13% (inactive)	99% (active) and 98% (active)	98.8% (active) and 99.3% (active)	12% (inactive) and -4% (inactive)	99% (active)	99.4% (active) and 99.3% (active)	7% (inactive) and 22% (inactive)	99% (active)	99.3% (active) and 99.2% (active)
CN1CCN(CN2C(=O)C3C4C=CC(C3C2=O)C2C3C(=O)N(CN5CCN(C)CC5)C(=O)C3C42)CC1 (stereo not given)	-3% (inactive)	-12% (inactive)	-28.4% (inactive) and -8.45% (inactive) and -17.1% (inactive)	1% (inactive)	30% (inactive)	-28.4% (inactive) and 11.8% (inactive) and -15.2% (inactive)	-1% (inactive)	0% (inactive)	-18.7% (inactive) and 18.9% (inactive) and -32.5% (inactive)	-10% (inactive)	-9% (inactive)	-7.45% (inactive) and 32.5% (inactive) and -40.9% (inactive)	11% (inactive)	2% (inactive)	-13.5% (inactive) and -11.5% (inactive) and -76% (inactive)	-1% (inactive)	18% (inactive)	-4.4% (inactive) and -31.1% (inactive) and -65% (inactive)
Clc1ccc(CNNCc2ccc(Cl)cc2)cc1	-12% (inactive)	85% (active)	7.2% (inactive) and 78.7% (active)	0% (inactive)	96% (active)	-3.05% (inactive) and -2.3% (inactive)	-2% (inactive)	98% (active)	-3% (inactive) and 58.5% (inactive)	-1% (inactive)	72% (active)	-10.4% (inactive) and 16.6% (inactive)	46% (inactive)	96% (active)	-9.95% (inactive) and 72.6% (active)	-2% (inactive)	94% (active)	11.7% (inactive) and 67.8% (inactive)
CCCCCCCCCCCCCCCC[N+](C)(C)c1nc(Cl)nc(Cl)n1	99% (active)	99% (active)	99.3% (active)	100% (active)	100% (active)	98.1% (active)	100% (active)	100% (active)	99.2% (active)	98% (active)	99% (active)	95.5% (active)	99% (active)	99% (active)	99.3% (active)	99% (active)	99% (active)	95.8% (active)
COc1cc2c(cc1OC)C(Cc1c3ccccc3cc3ccccc13)N(C)CC2 (stereo not given)	4% (inactive)	41% (inactive)	16.2% (inactive)	-18% (inactive)	43% (inactive)	14.8% (inactive)	1% (inactive)	50% (inactive)	93.1% (active)	0% (inactive)	3% (inactive)	62.5% (inactive)	0% (inactive)	15% (inactive)	58.3% (inactive)	3% (inactive)	56% (inactive)	99.4% (active)
O=C(CCN1CCN2c3ccccc3CCC2C1)c1ccc(F)cc1 (stereo not given)	51% (inactive) and 17% (inactive)	86% (active) and 98% (active)	95.7% (active) and 83.2% (active)	63% (inactive) and 22% (inactive)	88% (active) and 97% (active)	91.5% (active) and 43.5% (inactive)	74% (active) and -2% (inactive)	96% (active) and 100% (active)	97.2% (active) and 89.7% (active)	65% (inactive) and -5% (inactive)	64% (inactive) and 98% (active)	93.5% (active) and 22.4% (inactive)	60% (inactive) and 78% (active)	84% (active) and 99% (active)	97.8% (active) and 95.2% (active)	82% (active) and 40% (inactive)	96% (active) and 99% (active)	98.5% (active) and 45% (inactive)
CN=c1sc2nc(C#N)c(C#N)nc2n1C	-15% (inactive)	44% (inactive)	85.3% (active)	-8% (inactive)	61% (inactive)	40.1% (inactive)	-23% (inactive)	35% (inactive)	75.3% (active)	2% (inactive)	23% (inactive)	63.1% (inactive)	-22% (inactive)	69% (inactive)	89.8% (active)	-8% (inactive)	58% (inactive)	81.5% (active)
COc1ccc2nc3cc(Cl)ccc3c(NCCCNCc3cc(OC)c(OC)c(OC)c3)c2c1	18% (inactive)	92% (active)	98.2% (active)	-3% (inactive)	62% (inactive)	98.3% (active)	6% (inactive)	87% (active)	98.3% (active)	21% (inactive)	83% (active)	98.8% (active)	22% (inactive)	82% (active)	98.8% (active)	3% (inactive)	92% (active)	98% (active)
CC(CCc1nc2ccccc2s1)(c1ccc(O)cc1)c1ccc(O)cc1	27% (inactive)	99% (active)	99.5% (active)	-5% (inactive)	100% (active)	99.7% (active)	15% (inactive)	100% (active)	99.3% (active)	6% (inactive)	99% (active)	98.3% (active)	-12% (inactive)	99% (active)	99.2% (active)	11% (inactive)	100% (active)	99.2% (active)
O=S(=O)(O)c1ccc2cc(N=Nc3c(O)ccc4ccccc34)ccc2c1	9% (inactive)	15% (inactive)	19.9% (inactive)	2% (inactive)	12% (inactive)	5.45% (inactive)	7% (inactive)	72% (active)	75.3% (active)	-7% (inactive)	0% (inactive)	33.4% (inactive)	-2% (inactive)	-21% (inactive)	3.5% (inactive)	2% (inactive)	10% (inactive)	34.9% (inactive)
CC(=O)OC1OC(=O)C(C)(C(C)=O)C1C (stereo not given)	19% (inactive)	95% (active)	89.9% (active)	10% (inactive)	96% (active)	89.6% (active)	25% (inactive)	93% (active)	89.9% (active)	27% (inactive)	81% (active)	83.2% (active)	23% (inactive)	93% (active)	89.2% (active)	22% (inactive)	96% (active)	89.6% (active)
c1ccc2c(c1)[nH]c1c(N3CCOCC3)nnc(N3CCOCC3)c12	2% (inactive)	1% (inactive)	35.5% (inactive)	-5% (inactive)	3% (inactive)	44% (inactive)	-2% (inactive)	0% (inactive)	77.8% (active)	-2% (inactive)	-5% (inactive)	35.3% (inactive)	0% (inactive)	-1% (inactive)	47.1% (inactive)	-6% (inactive)	-6% (inactive)	83% (active)
C[N+]1(Cc2ccc(Cl)c(Cl)c2)CCCC1C1CCCN(Cc2ccc(Cl)c(Cl)c2)C1 (stereo not given)	-4% (inactive)	51% (inactive)	6.55% (inactive) and -11.7% (inactive)	-2% (inactive)	59% (inactive)	-3.95% (inactive) and 3.6% (inactive)	3% (inactive)	80% (active)	5.3% (inactive) and 14% (inactive)	-11% (inactive)	27% (inactive)	-15.3% (inactive) and 42.5% (inactive)	-1% (inactive)	61% (inactive)	22.2% (inactive) and 15.3% (inactive)	-2% (inactive)	76% (active)	29.1% (inactive) and 48.3% (inactive)
CC1=CC(C)(C)Nc2ccc(CSc3ccccc3)cc21	7% (inactive)	25% (inactive)	8.1% (inactive) and 36.4% (inactive)	-8% (inactive)	-17% (inactive)	11.9% (inactive) and 5.5% (inactive)	-1% (inactive)	10% (inactive)	12.4% (inactive) and 13.9% (inactive)	-13% (inactive)	6% (inactive)	-1.1% (inactive) and 19.8% (inactive)	-11% (inactive)	6% (inactive)	29.3% (inactive) and 60.9% (inactive)	23% (inactive)	16% (inactive)	37.4% (inactive) and 15.6% (inactive)
CC(=O)c1c2ccccc2cc2ccccc12	7% (inactive) and 61% (inactive)	74% (active) and 96% (active)	68.4% (inactive) and 92.3% (active)	9% (inactive) and 44% (inactive)	88% (active) and 98% (active)	79% (active) and 96.5% (active)	6% (inactive) and 45% (inactive)	77% (active) and 98% (active)	53% (inactive) and 94.7% (active)	12% (inactive) and 49% (inactive)	89% (active) and 96% (active)	72.4% (active) and 89.1% (active)	17% (inactive) and 56% (inactive)	95% (active) and 97% (active)	79.5% (active) and 95.6% (active)	9% (inactive) and 46% (inactive)	94% (active) and 97% (active)	75% (active) and 96.2% (active)
